Results as given in PubChem BioAssay (Tox21).
Unmarked numbers belong to inactive results. Active and inactive are the calls of the source. The call rests on the fitted dose curve; in most records, active means well fitted activation curve with a large enough effect in the repeat runs; inconclusive means weak or mixed curves; inactive means flat fitted curve, though single readings scatter.

Assay: Caspase-3/7 induction in CHO-K1 cells by small molecules, qHTS assay (AID 1346980); further: nearly all actives have a fitted effect of over 15% in size
Conditions: CHO-K1 caspase-3/7 induction, Caspase-Glo luminescence, 17 h; series mostly up to 92.4 µM; caspase-3/7 activation: at the top concentration
From the text: National Center for Advancing Translational Sciences [NCATS]
NIH Chemical Genomics Center [NCGC]
U.S. Environmental Protection Agency [EPA]
National Institutes of Environmental Health Sciences [NIEHS]
National Toxicology Program [NTP]
Apoptosis is a process of programmed cell death and plays a central role in the development of multicellular organisms. It is a highly regulated process and induces cell death by activating caspases, which are the members of cysteine aspartic acid-specific protease (caspase) family. Caspases involved in apoptosis are classified by their mechanism of action as initiator caspases (caspase-2, -8, -9 and -10) and executioner caspases (caspase-3, -6, and -7). Inhibition of apoptosis results in number of cancers, autoimmune diseases, inflammatory diseases and viral infection. To identify small molecule compounds that induce apoptosis, a homogeneous, luminescent Caspase-Glo 3/7 assay was used. Wild type CHO-K1 cells were used to screen Tox21 libraries for identifying caspase-3/7 activity inducers.
CHO-K1 cells were dispensed at 1,500 per well in 5uL of culture medium into white solid bottom 1536-well plates (Corning Life Sciences, Corning, NY) using a Multidrop Combi (Thermo Scientific, Waltham, MA) dispenser. The assay plates were incubated at 37 C and 5% CO2 for 5hr, and then 23nL of compounds dissolved in DMSO and positive control were transferred using a Pintool station (Wako, San Diego, CA). The assay plates were incubated at 37C and 5% CO2 for 17hr. For caspase-3/7 activity read, 4uL of Caspase-Glo 3/7 reagent (Promega Corporation, Madison, WI) was added to each well of the assay plates using Flying Reagent Dispenser (FRD, Aurora Discovery, San Diego, CA) and incubated the assay plates at room temperature for 30min. The luminescence signal was quantified using a ViewLux plate reader (Perkin Elmer, Shelton, CT).
On the % scale 0 is the no-effect control and ±100 the full control effect; potency means the concentration at half of the fitted maximal effect.

Structure (SMILES)	caspase-3/7 activation	Potency
CCN(CC)c1ccc(N=Nc2ccccc2)cc1	-5.32%	
COC(=O)c1ccc([N+](=O)[O-])cc1	-0.737%	
CC1(C)[C@H](C(=O)OCc2cccc(Oc3ccccc3)c2)[C@@H]1C=C(Cl)Cl	-0.0412%	
Oc1cccc2c(O)cccc12	4.85%	
CCOC(=O)[C@H](C)O	0.616%	
O=C1CCC/C=C\CCCCCCCCCC1	5.78%	
CCOc1nc(F)cc2nc(S(=O)(=O)Nc3c(Cl)cccc3C(=O)OC)nn12	1.47%	
CC(C)(C)c1cc(CCC(=O)OCCSCCOC(=O)CCc2cc(C(C)(C)C)c(O)c(C(C)(C)C)c2)cc(C(C)(C)C)c1O	-1.96% [at 42.5 µM]	
Nc1ccc(Cl)c([N+](=O)[O-])c1	4.83%	
Nc1cccnc1N	0.155%	
COCCC(=O)OC	-0.956%	
CCOC(=O)OC(=O)OCC	-0.422%	
O=C1OC(=O)c2cc(-c3ccc4c(c3)C(=O)OC4=O)ccc21	0.931%	
CCNc1nc(NC(C)(C)C)nc(OC)n1	1.22%	
CCCCCCCCCCCCCCCCCCNC(=O)OC1CCN(C(=O)OC[C@H](COC(=O)N(Cc2cccc[n+]2CC)C(=O)c2ccccc2OC)OC)CC1	-5.11% [at 42.5 µM]	
c1ccc2c(c1)-c1ccc3ccc4cccc5cc-2c1c3c45	-0.77% [at 42.5 µM]	
N#Cc1ccc(C/C(=N/NC(=O)Nc2ccc(OC(F)(F)F)cc2)c2cccc(C(F)(F)F)c2)cc1	-3.18%	
Nc1cc([N+](=O)[O-])cc(Cl)c1O	0.466%	
Cn1c(=O)[nH]c2ncn(C)c2c1=O	-0.0957%	
c1ccc2cc3c4ccccc4c4ccccc4c3cc2c1	6.9%	

Structure (SMILES)	caspase-3/7 activation	Potency
CCCCCN=C(N)N/N=C/c1c[nH]c2ccc(OC)cc12	-6.38% [at 42.5 µM]	
CCC1(C)C(=O)N(Cl)C(=O)N1Cl (stereo not given)	0.335%	
CN(C[C@@H](CC[N+]12CCC(C3CCCCC3)(CC1)CC2)c1ccc(Cl)c(Cl)c1)C(=O)c1cc(C(F)(F)F)cc(C(F)(F)F)c1	-4.01%	
CCC(C)(C)c1ccc(CC(C)CN2C[C@@H](C)O[C@@H](C)C2)cc1 (stereo not given in full)	6.17% [at 42.5 µM]	
CC(C)c1ccc2sc3ccccc3c(=O)c2c1	-5.92%	
CCN(CC)c1ccc(C=O)c(O)c1	-0.56%	
[Cl][Eu]([Cl])[Cl]	-0.293%	
O=C1CCCCCCCCCCCCCC1	-0.01%	
O[Si](c1ccccc1)(c1ccccc1)c1ccccc1	11.4%	
C=C1C(CCl)(CCl)C2(Cl)C(Cl)C(Cl)C1(Cl)C2(Cl)Cl (stereo not given)		48 µM (active)
CCOC(=O)[C@H](O)[C@@H](O)C(=O)OCC	0.697%	
O=C1CCC(=O)N1	0.108%	
NCc1ccco1	0.526%	
CC1CCC(C(C)(C)O)CC1 (stereo not given)	0.575%	
Clc1ccc2c(Cl)ccnc2c1	-0.433%	
C=Cc1ccc(O)c(OC)c1	0.332%	
C=C(C)CCO	0.357%	
C=C[Si](C)(C)Cl	0.183% [at 8.39 µM]	
C[C@H]1O[C@@H](O[C@H]2CC[C@@]3(C)[C@H](CC[C@@H]4[C@@H]3C[C@@H](O)[C@]3(C)[C@@H](C5=CC(=O)OC5)CC[C@]43O)C2)C[C@H](O)[C@@H]1O[C@H]1C[C@H](O)[C@H](O[C@H]2C[C@H](O)[C@H](O[C@@H]3O[C@H](CO)[C@@H](O)[C@H](O)[C@H]3O)[C@@H](C)O2)[C@@H](C)O1	-0.0265% [at 42.5 µM]	
O=[N+]([O-])c1ccc(O)c2ncccc12		5.96 µM (active)
